The text below walks through data of PubChem BioAssay AID720582 (The Scripps Research Institute Molecular Screening Center, 2013).

About 2,300 (0.62%) of roughly 370,000 compounds were called active. The sample holds actives, similar compounds and a random draw of the others, so the mix is not that of the screen. A number with no mark means an inactive call.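 How the source made its calls: active means inhibition above a per-campaign cutoff equal to the mean of compounds falling between control-based bounds plus 3 SD (cut at about 20% in these data); inactive means the rest.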

Chain of Disintegrin and metalloproteinase domain-containing protein 10 (Homo sapiens) (O14672 214-748 limits assumed): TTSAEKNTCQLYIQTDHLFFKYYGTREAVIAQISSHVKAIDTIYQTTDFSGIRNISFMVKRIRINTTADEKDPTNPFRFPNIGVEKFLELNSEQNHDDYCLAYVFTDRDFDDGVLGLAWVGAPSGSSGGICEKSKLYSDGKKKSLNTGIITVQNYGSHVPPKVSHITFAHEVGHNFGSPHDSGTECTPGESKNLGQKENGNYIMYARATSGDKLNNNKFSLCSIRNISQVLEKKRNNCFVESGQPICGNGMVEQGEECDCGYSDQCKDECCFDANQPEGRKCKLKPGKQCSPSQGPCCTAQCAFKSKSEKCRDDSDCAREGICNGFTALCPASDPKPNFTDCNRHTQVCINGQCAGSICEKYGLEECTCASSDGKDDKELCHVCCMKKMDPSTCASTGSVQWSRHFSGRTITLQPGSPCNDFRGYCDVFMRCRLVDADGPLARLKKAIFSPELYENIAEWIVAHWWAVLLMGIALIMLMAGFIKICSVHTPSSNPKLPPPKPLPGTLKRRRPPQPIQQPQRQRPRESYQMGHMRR

The experiment concerns the target Disintegrin and metalloproteinase domain-containing protein 10 (Homo sapiens) (UniProt O14672). Nature of the experiment: human ADAM10 inhibitors, primary screen, biochemical, QFRET, HTS (AID 720582).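 Further: 0% = DMSO wells while the 100% control is not disclosed.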 Particulars: recombinant ADAM10, EDANS/DABCYL FRET peptide cleavage, 3 h; at 7 µM; hits give high values.
In the case of `O=Cc1cn(CCOc2ccc(F)cc2)c2ccccc12`, the inhibition is 20.7% (active).
On to `COc1ccc(-n2c(SCC(=O)Nc3ccc(C)c(Cl)c3)nc3ccccc3c2=O)cc1`, for which the inhibition is -4.98%.
Turning to `C=CCOc1ccc(/C=N/n2cncn2)cc1OC`, the inhibition was -13.5%.
Under `C=CCC[C@H](Cc1ccc(F)cc1)C(=O)OC[C@@H](Cc1c[nH]c2ccccc12)NC(=O)[C@H](CC=C)CC(=O)N[C@H](CO)Cc1ccccc1` stands 0.78%; under `O=C1[C@H]2[C@@H](c3ccc(C(F)(F)F)cc3)N[C@]3(CCCN(Cc4ccc(Cl)cc4)C3=O)[C@H]2C(=O)N1Cc1ccccc1`, 17.5%.
Take `CC(C)(C)c1ccc(CSc2nnc(-c3cccs3)o2)cc1`: the inhibition is -4.29%.
Take `Oc1ccc(/C=C/c2c(F)cccc2F)c2cccnc12`: the inhibition is 5.02%.
Under `CCOC(=O)[C@]12CCCC=C1N(CCCOC)C(=O)[C@@H]2CC(=O)N1CCOCC1` stands -0.44%; under `CC(CCN1CCC(C(O)(c2ccccc2)c2ccccc2)CC1)Oc1ccc(C(F)(F)F)cc1` (stereo not given), 5.96%.
For `NS(=O)(=O)c1ccc(NC(=S)NC(=O)c2cccnc2)cc1`, the inhibition is -8.74%.
Under `COC(=O)[C@]12C[C@H](CC(=O)NCc3ccccc3)C(=O)N(Cc3ccccc3)C1=C[C@H](COCc1ccccc1)O[C@@H]2C` stands 6.96%.
The figure for `CC(C)Oc1ccc(CC(=O)NNC(=S)Nc2ccc(Br)cc2)cc1` is 23.5% (active).
Consider `C#CCN(C[C@H]1[C@H](OC(=O)NC2CCCC2)[C@H](OC(=O)NC2CCCC2)C[C@H]2C(=O)N(c3ccccc3)C(=O)[C@@H]12)S(=O)(=O)c1ccc(C)cc1`, for which the inhibition is 29.4% (active).
For the compound `COc1cccc(CNC(=O)CCC2CCCN(Cc3ccc(OC(F)F)cc3)C2)c1` (stereo not given), the inhibition is -2.49%.
On to `COc1ccc(-n2c(SCC(=O)Nc3ccc4cn[nH]c4c3)nnc2-c2cccnc2)cc1`, for which the inhibition was 3.52%.
Turning to `CC(C)CNC(=O)OCc1cn(Cc2ccc(F)cc2)nn1`, the inhibition was 2.74%.
`Cc1ccc(C)c(NS(=O)(=O)c2ccc(OCC(=O)NCc3cccnc3)cc2)c1`: the inhibition is 5.13%.
With `CCOC(=O)N1CCN(C(=O)C[C@@H]2C(=O)N(CCc3ccc(Cl)cc3)C3=CCCC[C@]32C(=O)OCC)CC1`, the inhibition is 1.06%.
Under `CCOC(=O)c1ccc(NC(=O)c2nc[nH]c2C(=O)N[C@@H](CCCCNC(=O)OC(C)(C)C)C(=O)OC(C)(C)C)cc1` stands -1.17%.
As for `COC(=O)c1cc(S(=O)(=O)N2CCN(C(=O)C3CCCO3)CC2)cn1C` (stereo not given), the inhibition was -4.05%.
Turning to `O=S1(=O)c2ccc(N3CCN(Cc4ccccc4F)CC3)cc2Oc2ccccc2CN1Cc1cn(Cc2ccc(Cl)cc2)nn1`, the inhibition was 7.21%.
For the compound `O=C(C1CCN(S(=O)(=O)c2ccccc2)CC1)N1CCN(C2CCCCC2)CC1`, the inhibition is -10.1%.
With `COc1ccc(NS(=O)(=O)c2ccc(C)c(C(=O)NNC(=O)c3csc(N4CCOCC4)n3)c2)cc1`, the inhibition was 26% (active).
The figure for `COc1cc(COCC(O)CN2CCN(Cc3ccc4c(c3)OCO4)CC2)cc(OC)c1OC` (stereo not given) is -2.3%; for `CN1C(=O)C(CC(=O)Nc2ccccc2)S/C1=N/c1nccs1` (stereo not given) it is 8.04%; for `Cc1cc(C)cc(NC(=O)CSc2ccccc2)c1` it is 7.73%.
The figure for `CCOC(=O)[C@@]12CCC3=C1N(CCC3)C(=O)[C@H](CC(=O)N1CCN(C(=O)c3ccco3)CC1)C2` is 0.02%; for `Cc1cc(C)cc(NC(=O)CSCc2cnn(-c3ccccc3)c2-n2cccc2)c1` it is 20.7% (active).
`O=C(CNC(=O)c1ccc(Cl)cc1Cl)NCC(=O)Nc1ccccc1N1CCOCC1`: the inhibition was 83.6% (active).
On to `O=C(CSC1=NCCS1)Nc1nc(-c2ccccc2)cs1`, for which the inhibition was 20.3% (active).
Under `CCn1c(CNc2ccc(OC)cc2)nnc1SCC(=O)c1ccc(OC)cc1` stands -4.28%.
Turning to `CCOc1ccccc1NC(=O)c1cc(S(=O)(=O)N2CCC3(CC2)OCCO3)ccc1F`, the inhibition was -1.65%.
Under `Cc1ccc(Cn2cc(CN3[C@@H](CC(C)C)COc4ccc(Cl)cc4S3(=O)=O)nn2)cc1` stands 2.6%; under `COc1cccc(C2=CC(=O)C[C@H](c3ccc(OC)c(OC)c3)C2)c1`, 1.42%.
The figure for `CCCC(=O)Nc1cccc(NC(=S)NC(=O)C(C)Oc2ccc(Cl)cc2Cl)c1` (stereo not given) is 6.41%; for `O=C(C[C@H]1C(=O)N(c2ccc(F)c(F)c2)C[C@@H]1Cc1ccccc1)Nc1ccccc1` it is 23.2% (active).
Turning to `CCC(C(=O)OCC(=O)Nc1ccccc1-c1ccccc1)c1ccccc1` (stereo not given), the inhibition was 20.3% (active).
Regarding `C[C@@H]1ON(C)[C@H]2C[C@H]3c4[nH]c5cccc(-c6ccc7c(c6)OCO7)c5c4CCN3C[C@@H]12`, the inhibition is -72.8%.
With `COc1ccc(NS(=O)(=O)c2ccc(N3CCOCC3)c(NC(=O)c3ccccc3Br)c2)cc1`, the inhibition was 6.43%.
The figure for `CN(C)c1ccc(NC(=O)NC2CCCCN(Cc3ccc(Cl)cc3)C2=O)cc1` (stereo not given) is 8.78%.
For `COc1ccccc1NS(=O)(=O)c1ccc(C)c(C(=O)NNC(=O)c2csc(N3CCOCC3)n2)c1`, the inhibition is 8.51%.
Take `O=C(C1CCCN1S(=O)(=O)c1ccccc1)N1CCc2ccccc2C1` (stereo not given): the inhibition is 5.1%.
`Cc1ccc(Cn2cc(COC(=O)N(C)Cc3ccccc3)nn2)cc1`: the inhibition was -0.56%.
Under `Cc1ccc(N2C(=O)N3[C@@H]4c5ccccc5OC[C@@H]4[C@@H](c4ccccc4)[C@@]3(C)C2=O)cc1` stands 20.3% (active).
Under `CCCn1nnnc1NCc1ccc(OC)cc1` stands 0.98%.
Under `Cc1cccc([C@@H]2[C@@H]3C(=O)N(Cc4ccccc4)C(=O)[C@@H]3[C@]3(Cc4ccc(Cl)cc4)C(=O)N(c4cccc(Cl)c4)C(=O)N23)c1` stands -4.37%.
Turning to `Cc1ccc(-c2nc(C3CCCN(S(=O)(=O)c4ccc(Br)s4)C3)no2)cc1` (stereo not given), the inhibition is -6.94%.
The figure for `CCOc1ccc(Br)cc1S(=O)(=O)Nc1ccc(S(=O)(=O)Nc2cc(C)on2)cc1` is -5.64%; for `CC(=O)N1CCCN(C2=Nc3ccccc3Sc3ccccc32)CC1` it is 1.32%; for `C=CCn1c(N)cc(=O)nc1SCC(=O)Nc1cccc2ccccc12` it is -27%.
As for `O=C1[C@H]2[C@@H](c3ccc(F)cc3)N3C(=O)N(c4ccc(C(F)(F)F)cc4)C(=O)[C@@]3(Cc3ccccc3)[C@H]2C(=O)N1C1CCCCC1`, the inhibition is 22.2% (active).
Under `COC(=O)[C@H](C(C)C)N(CCCc1cn(Cc2ccccc2)nn1)S(=O)(=O)c1ccc(F)cc1Br` stands 2.42%; under `Cc1cc(C(=O)NN=C/C=C/c2ccco2)n[nH]1`, -13.7%.
The figure for `CC(=O)N1CCc2cc(S(=O)(=O)NCCC(=O)N3CCCC3)ccc21` is -14%; for `Cc1ccc(-n2c(SCC(=O)Nc3cccc4ccccc34)nnc2-c2ccccn2)cc1` it is -6.55%; for `C=CCN1C(=O)[C@@H](CC(=O)NCC2CCCCC2)[C@]2(C(=O)OC)CCCCC=C12` it is 5.05%.
The figure for `CCOC(=O)[C@]12CCCCC/C=C\1N(Cc1ccc(OC)cc1)C(=O)[C@H]2CC(=O)NCCCN1CCCC1=O` is -0.03%; for `C=C(C)COc1ccc(-c2n[nH]c(C)c2-c2ccccc2)c(O)c1` it is 23.7% (active).
Take `S=c1[nH]nc(CSCc2ccc(Cl)cc2Cl)n1-c1ccccc1`: the inhibition was 15.5%.
For `Cc1ccc(S(=O)(=O)c2c(COC(=O)c3cccc(Cl)c3)c(-c3ccccc3)nn2C)cc1`, the inhibition was 4.59%.
Under `C=CCN1C(=O)[C@H](CC(=O)NCCCN2CCCC2=O)[C@@]2(C(=O)OCC)CCCC=C12` stands -5.84%; under `COc1ccc(C(=O)NNc2cc(C)nc(NNC(=O)c3ccc(OC)cc3)n2)cc1`, -1.03%.
On to `c1ccc(C2CNCc3c2ccc2ccccc32)cc1` (stereo not given), for which the inhibition was -2.76%.
As to `CCCC(=O)n1nc(NCc2ccc(OC)cc2)nc1NCc1ccc(OC)cc1`, the inhibition is 21.3% (active).
Under `CC(C)(C)NC(=O)C(c1cccnc1)N(C(=O)c1cnco1)c1ccc(C(C)(C)C)cc1` (stereo not given) stands -5.34%; under `O=C1CC[C@@]23CCCN2C(=O)CCC[C@H]3[C@H]1Cc1ccccc1`, -4.62%; under `CSc1ccccc1NC(=O)Cc1ccc(Br)cc1`, 2.92%.
Under `CCCCN1CCN(C(=O)c2ccc3c(c2)NC(=O)C(C)(C)O3)CC1` stands 2.07%.
Under `COc1cc(Cl)c(S(=O)(=O)N2CCN(Cc3ccc4c(c3)OCO4)CC2)cc1Cl` stands 45.9% (active).
Consider `Cc1cccc(OCCNC(=S)NC(=O)c2cccnc2)c1`, for which the inhibition was 2.33%.
Regarding `COC(=O)[C@]12C[C@H](CC(=O)N3CCOCC3)C(=O)N(Cc3ccc(Cl)cc3Cl)C1=C[C@H](COCc1ccccc1)O[C@@H]2C`, the inhibition was 0.45%.
`COc1ccc(OCCCn2cccc2/C=C2/C(=N)N3OC(C)=CC3=NC2=O)cc1`: the inhibition was 24.4% (active).
The figure for `Nn1c(SCC(=O)N2c3ccccc3Sc3ccccc32)nnc1-c1n[nH]c2c1CCC2` is -5.44%.
The figure for `O=C(OCC(O)C(O)COC(=O)c1ccccc1)c1ccccc1` (stereo not given) is -1.65%; for `COC[C@@H]1CCCN1c1ccc2c(c1)O[C@H](C)CCN(C1CC1)S2(=O)=O` it is -3.66%.
Take `CCOC(=O)[C@@]12CN(C(=O)OC(C)(C)C)CC=C1N(Cc1ccc(OC)cc1)C(=O)[C@H]2CC(=O)NCc1ccc(OC)c(OC)c1`: the inhibition is 1.76%.
The figure for `C=CCn1c(SCC(N)=O)nnc1-c1ccccc1OC` is -8.66%.
Under `COc1ccc(N2CCN(CCNS(=O)(=O)c3ccc([N+](=O)[O-])cc3)CC2)cc1` stands 5.38%; under `Cc1ccc(S(=O)(=O)N2CCN(C(=O)COC(=O)c3c(C)cc(C)cc3C)CC2)c(C)c1`, 23.9% (active).
Consider `CCN1C(=O)[C@H]2[C@@H](c3ccc(C(F)(F)F)cc3)N[C@]3(CCCN(Cc4ccc(Br)cc4)C3=O)[C@H]2C1=O`, for which the inhibition was 2.63%.
The figure for `O=C1CC(c2ccc3c(c2)OCO3)N=C2N(CC3CC3)C/C(=C/c3ccccc3)N12` (stereo not given) is -2.63%.
On to `CCN1C(=O)C(CC(=O)Nc2cc(C)ccc2C)SC1=Nc1ccc(S(N)(=O)=O)cc1` (stereo not given), for which the inhibition was 3.57%.
For the compound `CCC[C@H]1C(=O)CC[C@@]23CCCN2C(=O)CCC[C@@H]13`, the inhibition was -1.01%.
The figure for `COc1cccc(NC(=O)C2c3cc(OC)c(OC)cc3C(=O)N(C)C2c2cccnc2)c1` (stereo not given) is -5.09%.
Regarding `Cc1ccc(C(=O)C2CCN(CC(=O)NCCC(C)C)CC2)cc1`, the inhibition was -6.22%.
